Shown are actives, neighbours in structure and some others; about 1.6% of the full set was active somewhere.
IMPase cell inh = IMPase inhibition in cells. P97697. CHO-M1 cells, IP1 accumulation, HTRF TR-FRET ratio. inhibition (IP1 accumulation), % at 46.1 µM. 120,000 tested, under 10 active. AID 901; active = well fitted curve in the direction sought with a large enough effect in the signal ratio, not every such curve was filed as active; inconclusive = small, poorly fitted or top-dose-only effect, or a change in a side signal; inactive = no such curve, though single readings can be large or run the other way; the % refers to the signal ratio;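 note: cells stimulated with carbachol in lithium chloride buffer; higher means more IMPase inhibition seen as more IP1 and lower FRET ratio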
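The IP-One HTRF competitive assay in carbachol-stimulated CHO-M1 cells quantifies cellular IP1. Compounds spanned up to 46 uM final, and activity is expressed as AC50 from concentration-response fits of the ratio and donor data.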
NPSR antagonist = antagonists of human neuropeptide S receptor cAMP signaling; actives 1% (n = 220,000); Potency, µM (top dose mostly 38.3 µM), hits mostly inhibitors; AID 1461; CHO-NPSR cells, cAMP TR-FRET, antagonist mode; Q6W5P4; note: nearly all actives have a fitted effect of over 50% in size
Target sequence (Q6W5P4 whole entry, looked up): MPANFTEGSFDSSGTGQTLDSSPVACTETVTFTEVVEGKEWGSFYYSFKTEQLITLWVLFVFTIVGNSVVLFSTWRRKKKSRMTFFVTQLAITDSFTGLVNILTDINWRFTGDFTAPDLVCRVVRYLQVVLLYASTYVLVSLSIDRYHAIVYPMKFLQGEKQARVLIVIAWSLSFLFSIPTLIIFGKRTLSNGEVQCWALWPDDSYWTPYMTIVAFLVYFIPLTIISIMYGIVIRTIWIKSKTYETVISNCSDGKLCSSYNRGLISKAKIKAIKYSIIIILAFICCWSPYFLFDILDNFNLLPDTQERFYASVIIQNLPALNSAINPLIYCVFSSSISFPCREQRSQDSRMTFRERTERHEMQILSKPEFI
Lamin A splicing = changes lamin A minigene splicing in HeLa cells; HeLa LMNA splicing GFP/RFP minigene ratio, 48 h; actives 0.01% (n = 200,000); Potency, µM (series often up to 46.1 µM), usual class: inhibitors; active = well fitted inhibition curve with a large enough effect in the signal ratio, with a control signal flat, not every such curve was filed as active; inconclusive = small, poorly fitted or top-dose-only effect, or effect the other way, or a change in a side signal; the % refers to the signal ratio
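S3 HeLa stable clones carrying a lamin A-EGFP splicing minigene plus DsRed2 were seeded at 600 cells/well in Opti-MEM with 2% FBS, pin-dosed and incubated 48 h at 37°C. Acumen cytometry (488 nm) gave the GFP/RFP total-intensity ratio.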
HTT ATP protect = protects HTT-Q103 PC12 cells, measured by ATP; PC12 HTT-Q103 induced, cytoprotection, ATP luminescence, 40 h; Potency, µM (doses to about 56.4 µM), usual class: activators; actives 0.14% (n = 230,000); note: nearly all actives have a fitted effect of over 45% in size
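Compounds added alongside 100 nM tebufenozide, which induces toxic Q103 huntingtin exon 1-GFP in stable PC12 cells; surviving cells quantified by luminescent ATP measurement. Medium: phenol red-free DMEM, 5% equine and 5% calf serum.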
IMPase Li cell = cell-permeable IMPase inhibitors with lithium potentiation | CHO-M1 cells, IP1 TR-FRET (IP-One), carbachol + lithium | Potency, µM (highest dose often 59.4 µM), usual class: inhibitors | actives 0.35% (n = 210,000) | AID 1457;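 note: IP1 builds up when IMPase is blocked and the TR-FRET signal falls; nearly all actives have a fitted effect of over 50% in size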
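Lithium-sensitised IP1 accumulation assay; M1-expressing CHO cells treated 30 min at 37C with compound. Competitive antibody detection by time-resolved FRET followed a 10 min room-temperature lysis step.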
HttQ103 aggreg = reduces HttQ103-GFP aggregates in PC12 cells. PC12 HttQ103-GFP aggregates, Acumen cytometry, 40 h. Potency, µM (doses to about 46.1 µM), usual class: inhibitors. actives 1.1% (n = 220,000). AID 1688; note: nearly all actives have a fitted effect of over 60% in size
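PC12 cells stably carrying ecdysone-inducible HTT exon 1 Q103–GFP were induced with tebufenozide (100 nM final) and treated with library compounds in titration. GFP aggregates in lysates were counted by laser scanning cytometry.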
Large screens that a line does not name were inactive; ! = not active in a repeat. Unless noted, calls come from the whole dose curve; as a rule, active = well fitted curve in the direction sought with a large enough effect; inconclusive = small, poorly fitted or top-dose-only effect, or another doubt; inactive = no such curve, though single readings can be large; an effect the other way counts as inactive or inconclusive.

Cc1nc2c(Br)cc(Br)cc2cc1O	NPSR antagonist inconclusive, Lamin A splicing inconclusive, IMPase Li cell inconclusive, HttQ103 aggreg 11µM
CNC(=O)c1nnsc1S(=O)(=O)c1ccc(Cl)cc1	NPSR antagonist inconclusive, Lamin A splicing inconclusive, HttQ103 aggreg 3.2µM (no result: IMPase cell inh)
COc1ccc(C2=NN(C(=O)c3cccs3)C(O)(C(F)(F)F)C2)cc1 (stereo not given)	Lamin A splicing inconclusive (no result: IMPase cell inh)
CCOC(=O)c1c(C)[nH]c(C)c1C(=O)CSc1nc2ccccc2c(=O)n1-c1ccc(C)cc1	Lamin A splicing inconclusive, HttQ103 aggreg inconclusive
COc1cc(-n2c(=O)c3ccccc3n(CC(=O)c3ccc(Br)cc3)c2=O)cc(OC)c1OC	Lamin A splicing inconclusive, IMPase Li cell 22.4µM (no result: IMPase cell inh)
O=c1c(C(c2ccccc2)c2c(O)sc3ccccc3c2=O)c(O)sc2ccccc12	NPSR antagonist 10µM, Lamin A splicing inconclusive
COc1cccc(CNc2ncc(Br)cc2Br)c1O	NPSR antagonist 10µM, Lamin A splicing inconclusive
O=C(CNS(=O)(=O)c1ccc2ccccc2c1)OCC(=O)c1ccc(Br)s1	IMPase cell inh inconclusive, NPSR antagonist inconclusive, IMPase Li cell 1.78µM
C#CCn1c(S(=O)(=O)Cc2ccc(C)cc2)nc(-c2ccccc2)c1-c1ccccc1	NPSR antagonist inconclusive, Lamin A splicing inconclusive
O=P(c1ccccc1)(c1ccccc1)c1nc(-c2ccc(Cl)cc2)oc1N1CCOCC1	NPSR antagonist 10µM, Lamin A splicing inconclusive (no result: IMPase cell inh)
O=[N+]([O-])c1ccc(N/N=C/c2sc(N3CCOCC3)nc2-c2ccccc2)c(S(=O)(=O)Nc2ccc(Cl)cc2)c1	Lamin A splicing inconclusive, HttQ103 aggreg 3.55µM (no result: IMPase cell inh)
CCOC(=O)c1c(CSC(=N)N)n(-c2ccc(C)cc2)c2cc(Br)c(OC(C)=O)cc12	NPSR antagonist 10µM, Lamin A splicing inconclusive, HttQ103 aggreg inconclusive
O=C(Nc1ccccc1N1CCN(C(=O)c2ccccc2)CC1)c1cc2ccccc2o1	NPSR antagonist 4µM
CCOC(=O)C1=CC2(CC)CCCN3CCc4c(n1c1ccccc41)C32 (stereo not given)	none (no result: IMPase cell inh, NPSR antagonist, Lamin A splicing)
O=C(O)COc1ccc(CCNS(=O)(=O)c2ccccc2)s1	none (no result: IMPase cell inh, NPSR antagonist, Lamin A splicing, IMPase Li cell)
CC(C)CCNC(=S)Nc1ccc([N+](=O)[O-])cc1	Lamin A splicing inconclusive, HttQ103 aggreg 20µM (no result: IMPase cell inh)
CCCCCCCCCCOCC(O)CN (stereo not given)	HttQ103 aggreg inconclusive (no result: IMPase cell inh, NPSR antagonist, Lamin A splicing, IMPase Li cell)
CCCc1nc(SCC(=O)Nc2nc3c(s2)CCCC3)c2ccccc2n1	Lamin A splicing inconclusive, IMPase Li cell 12.6µM
COCCn1c(=O)c(-c2cccs2)nc2cnc(N3CCOCC3)nc21	IMPase Li cell 11.2µM (no result: IMPase cell inh, NPSR antagonist, HttQ103 aggreg)
CCOc1cc(S(=O)(=O)N2CCN(Cc3ccccc3)CC2)ccc1Br	Lamin A splicing inconclusive, HttQ103 aggreg 11µM
Cc1ccc2nc(-c3ccc(NS(=O)(=O)c4ccccc4)cc3)sc2c1	none (no result: IMPase cell inh)
CCCCC/C=C/C=C1/C(=O)C=C[C@@H]1C/C=C\CCCC(=O)O	HTT ATP protect inconclusive (no result: IMPase cell inh, NPSR antagonist, Lamin A splicing, HttQ103 aggreg)
CN1CCN(CCCNC(=O)c2cc3c(-c4ccc(Cl)cc4)nn(C)c3s2)CC1	NPSR antagonist 10µM, Lamin A splicing inconclusive, HttQ103 aggreg inconclusive
CNc1nc(SCc2ccccc2Cl)nc2c1CCCC2	Lamin A splicing inconclusive, HttQ103 aggreg 10µM
N/C(=N\NS(=O)(=O)c1ccccc1C(F)(F)F)c1ccccn1	none (no result: IMPase cell inh, Lamin A splicing, IMPase Li cell)
NC(C(=O)O)C(O)c1ccc(O)c(O)c1 (stereo not given)	Lamin A splicing inconclusive (no result: IMPase cell inh, NPSR antagonist, IMPase Li cell)
CC(=O)O[C@@H]1CC(C)=C2[C@H]1[C@H](C)CC[C@H]2/C=C(\C)C(=O)O	none (no result: IMPase cell inh, NPSR antagonist, Lamin A splicing, HttQ103 aggreg)
Cc1cc(C)c(Nc2cc(S(=O)(=O)O)c(N)c3c2C(=O)c2ccccc2C3=O)c(C)c1	IMPase cell inh inconclusive, NPSR antagonist 5µM
COc1cccc(OC)c1OCCNC[C@@H]1CSc2ccccc2O1	none (no result: NPSR antagonist, Lamin A splicing, IMPase Li cell, HttQ103 aggreg)
O=C(c1ccc(C23CC4CC(CC(C4)C2)C3)o1)N1CCOCC1	HttQ103 aggreg 5.6µM
O=C(CN1CCCc2ccccc21)N/N=C/c1ccccc1	none
O=C(N/N=C/c1sc2ccccc2c1O)c1cccc2ccccc12	Lamin A splicing inconclusive, HttQ103 aggreg 1.4µM (no result: IMPase cell inh)
